Data taken from PubChem BioAssay (NCI).
About 79,000 compounds went through this panel and 15% of them were active in at least one assay; those are over-represented in the sample as a whole. The source made the active and inactive calls. Cut-off read from the data, not from the text of the source: active = growth inhibition above about 70%; inactive = the rest.

What was measured:
[1] = NCI Yeast Anticancer Drug Screen. Data for the rad50 strain (AID 155);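 note: 0% = growth of vehicle-only cultures of the same strain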; conditions: S. cerevisiae rad50 strain growth inhibition, stronger effect = higher value
Procedure, shortened: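 DNA repair mutant yeast, compound exposure, growth read-out; inhibition is taken relative to vehicle.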

[2] = NCI Yeast Anticancer Drug Screen. Data for the mec2-1 strain (AID 157); conditions: S. cerevisiae mec2-1 strain, stronger effect = higher value
Procedure, shortened: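 Test agents were screened against the mec2-1 yeast strain, with defined DNA repair or cell cycle alteration. Growth was scored as inhibition against vehicle-only controls.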

[3] = NCI Yeast Anticancer Drug Screen. Data for the sgs1 mgt1 strain (AID 161);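 note: 0% = growth of cultures given vehicle only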; conditions: S. cerevisiae sgs1 mgt1 strain, stronger effect = higher value
Procedure, shortened: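 Inhibition of yeast growth, normalised to vehicle-treated controls, is reported for a strain bearing genetic alterations in DNA damage repair.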

[4] = NCI Yeast Anticancer Drug Screen. Data for the cln2 rad14 strain (AID 165);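 note: 0% = growth equal to vehicle treated cultures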; conditions: S. cerevisiae cln2 rad14 strain, stronger effect = higher value
Procedure, shortened: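 Growth of compound-exposed yeast (cln2 rad14 genotype) measured and expressed as inhibition relative to vehicle.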

[5] = NCI Yeast Anticancer Drug Screen. Data for the bub3 strain (AID 167); conditions: S. cerevisiae bub3 mutant strain, stronger effect = higher value
Procedure, shortened: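 In this screen, a yeast mutant lacking normal mitotic checkpoint function is challenged with compound. Relative growth versus vehicle gives the inhibition value.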

[6] = NCI Yeast Anticancer Drug Screen. Data for the mlh1 rad18 strain (AID 175); conditions: S. cerevisiae mlh1 rad18 strain growth inhibition, stronger effect = higher value
Procedure, shortened: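 In this whole-cell yeast screen, a strain with altered DNA damage repair is challenged with compound, and its growth is measured against matched vehicle-treated controls.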

[7] = at 5.0 µM (retest, dose inferred, filed as 0.5)
[8] = at 50.0 µM (retest, dose inferred, filed as 5.0)

Measured: growth inhibition

CC1CCN(CCOC(=O)C(c2ccccc2)C2C=CCCC2)C1C (configuration not stated)
active: [1]; at 50.0 µM 81.1% | [2]; [8] 71% | [3]; [8] 80% | [3]; at 50.0 µM 84.5% | [4]; at 50.0 µM 86.9% | [6]; [8] 78% | [6]; at 50.0 µM 77.5%
inactive: [1]; [7] 16% | [1]; [8] 59% | [2]; [7] 45% | [2]; at 50.0 µM 58.9% | [3]; [7] 53% | [4]; [7] 16% | [4]; [8] 53% | [5]; [7] 16% | [5]; [8] 50% | [5]; at 50.0 µM 62% | [6]; [7] 54%

CCCC1=C(c2ccccc2)C(O)(c2ccccc2)C(CCC)C1=O (configuration not stated)
inactive: [1]; [7] 0% | [1]; [8] 46% | [2]; [7] 4% | [2]; [8] 47% | [3]; [7] 0% | [3]; [8] 37% | [4]; [7] -9% | [4]; [8] 19% | [5]; [7] -3% | [5]; [8] 69% | [6]; [7] 4% | [6]; [8] 47%
active: [1]; at 50.0 µM 97.8% | [2]; at 50.0 µM 96.4% | [3]; at 50.0 µM 96.2% | [4]; at 50.0 µM 95.3% | [5]; at 50.0 µM 93.3% | [6]; at 50.0 µM 95.8%

O=[N+]([O-])c1cc(Br)cc2c1nc(NCCCO)c1ccccc12
active: [1]; [8] 93% | [1]; at 50.0 µM 95.7% | [2]; [8] 92% | [2]; at 50.0 µM 96.4% | [3]; [8] 96% | [3]; at 50.0 µM 98.5% | [4]; [8] 89% | [4]; at 50.0 µM 94.3% | [5]; [8] 96% | [5]; at 50.0 µM 94.6% | [6]; [8] 97% | [6]; at 50.0 µM 98.8%
inactive: [1]; [7] 42% | [2]; [7] 11% | [3]; [7] 43% | [4]; [7] 33% | [5]; [7] 12% | [6]; [7] 59%

COc1ccc2c(c1)[n+]([O-])c(-c1ccc(C)cc1)c(N)[n+]2[O-]
active: [1]; [8] 98% | [1]; at 50.0 µM 99.4% | [2]; [8] 99% | [2]; at 50.0 µM 99.5% | [3]; [8] 100% | [3]; at 50.0 µM 99.3% | [4]; [8] 96% | [4]; at 50.0 µM 98.8% | [5]; [7] 75% | [5]; [8] 99% | [5]; at 50.0 µM 99.4% | [6]; [8] 98% | [6]; at 50.0 µM 99.2%
inactive: [1]; [7] 17% | [2]; [7] 22% | [3]; [7] 38% | [4]; [7] 34% | [6]; [7] 63%

CC(CO)CCC(=O)C(C)C1C(=O)CC2CC3CC(O)CCC3(C)CC21C (configuration not stated)
inactive: [1]; [7] 3% | [1]; [8] 41% | [2]; [7] -2% | [2]; [8] 66% | [3]; [7] 2% | [3]; [8] 48% | [4]; [7] 4% | [5]; [7] 2% | [5]; at 50.0 µM 63.6% | [6]; [7] 16%
active: [1]; at 50.0 µM 83.2% | [2]; at 50.0 µM 81% | [3]; at 50.0 µM 84% | [4]; [8] 88% | [4]; at 50.0 µM 95.1% | [5]; [8] 85% | [6]; [8] 89% | [6]; at 50.0 µM 90.3%

O=C(CCl)Nc1cc(Cl)ccc1Cl
active: [5]; [8] 83% | [5]; at 50.0 µM 84.6%
inactive: [1]; [7] 2% | [1]; [8] 23% | [1]; at 50.0 µM 37.5% | [2]; [7] -20% | [2]; [8] 26% | [2]; at 50.0 µM 30.8% | [3]; [7] 6% | [3]; [8] 30% | [3]; at 50.0 µM 43.4% | [4]; [7] 5% | [4]; [8] 20% | [4]; at 50.0 µM 18.1% | [5]; [7] 10% | [6]; [7] 2% | [6]; [8] 18% | [6]; at 50.0 µM 4.8%

C[CH2][Sn]([CH2]C)([O]C(=O)c1ccccc1OC)[O][Sn]([CH2]C)([CH2]C)[O]C(=O)c1ccccc1OC
inactive: [1]; [7] 36% | [1]; at 50.0 µM 51.6% | [2]; [7] 35% | [2]; at 50.0 µM 41% | [3]; [7] 33% | [3]; at 50.0 µM 42.2% | [4]; [7] 20% | [4]; [8] 62% | [4]; at 50.0 µM 20.8% | [5]; [7] 35% | [5]; at 50.0 µM 32.1% | [6]; [7] 38%
active: [1]; [8] 78% | [2]; [8] 87% | [3]; [8] 83% | [5]; [8] 94% | [6]; [8] 84% | [6]; at 50.0 µM 72.8%

C/C=C/C=C\C1OC(O)([C@H](CC)C(=O)NC/C=C/C=C(\C)[C@H](OC)C(C)C2OC(\C=C/C=C/C=C(\C)C(=O)c3c(O)ccn(C)c3=O)[C@H](O)[C@@H]2O)C(O)C(O)C1(C)C (some centres not stated)
inactive: [1]; [7] -23% | [1]; [8] -46% | [1]; at 50.0 µM 35.5% | [2]; [7] -26% | [2]; [8] -18% | [2]; at 50.0 µM 9.5% | [3]; [7] -13% | [3]; [8] 34% | [4]; [7] -14% | [4]; [8] 35% | [4]; at 50.0 µM 26.9% | [5]; [7] -42% | [5]; [8] -26% | [5]; at 50.0 µM 26.1% | [6]; [7] -41% | [6]; [8] -62% | [6]; at 50.0 µM 17%
active: [3]; at 50.0 µM 80.5%

CCCCCCCCCCCCCCCCCC[n+]1cccc(C(=O)N2CCOCC2)c1
inactive: [4]; [7] 60%
active: [1]; [7] 91% | [1]; [8] 99% | [1]; at 50.0 µM 99.8% | [2]; [7] 86% | [2]; [8] 100% | [2]; at 50.0 µM 99.8% | [3]; [7] 99% | [3]; [8] 100% | [3]; at 50.0 µM 99.8% | [4]; [8] 99% | [4]; at 50.0 µM 99.3% | [5]; [7] 86% | [5]; [8] 99% | [5]; at 50.0 µM 99.7% | [6]; [7] 97% | [6]; [8] 100% | [6]; at 50.0 µM 99.8%
